# Measurements published in PubChem BioAssay (NCI).
# The panel holds about 79,000 compounds, 15% with a hit somewhere; the sample as a whole holds those more often. Values without a mark were called inactive. Calls of active or inactive are those of the source. Rule as the data show it: active = growth inhibition above about 70%; inactive = the rest.
# Assay: NCI Yeast Anticancer Drug Screen. Data for the bub3 strain (AID 167)
# Conditions: S. cerevisiae bub3 mutant strain, at 50.0 µM (retest, dose inferred, filed as 5.0), hits give high values
# Method in brief: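 Whole-cell yeast assay. The mutant strain was incubated with compounds, and growth inhibition was determined by comparison with vehicle-treated cells.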
row,SMILES,growth inhibition
1,Cc1cc(O)c(C(=O)/C=C/c2cccnc2)c(=O)[nH]1,89% (active)
2,Oc1ccccc1C(=NNc1ccccc1)c1ccccc1O,98% (active)
3,Cn1c(=S)c2[nH]c(SCCN3CCCCC3)nc2n(C)c1=O,57%
4,Cc1cc(=O)n(-c2cc3cccccc-3n2)[nH]1,95% (active)
5,CC(=O)OCC1OC(n2c(O)c(N=NC(N)=S)c3ccc([N+](=O)[O-])cc32)C(OC(C)=O)C1OC(C)=O (centres undefined),34%
6,COC(=O)NNc1c([N+](=O)[O-])cnn(-c2ccccc2)c1=O,26%
7,CC(=O)N(C1=C(Cl)C(=O)c2ccccc2C1=O)c1ccc(F)cc1,99% (active)
8,COC(=O)CC1c2cc(OC)c3cccc(OC)c3c2CCC1(C)C(=O)OC (centres undefined),90% (active)
9,CC[n+]1c(/C=C/c2ccc(N(C)C)cc2)ccc2ccccc21,99% (active)
10,COc1ccc(SC2=C(N(C)C)C(=O)c3ccccc3C2=O)cc1,-46%
11,C1=C(c2ccccc2)C(=Nc2ccccc2)SC1=Nc1ccccc1,99% (active)
12,Cc1c(O)c(Br)c(Br)c(Br)c1Br,96% (active)
13,CC1(C)OC(C(COC(=O)c2ccc([N+](=O)[O-])cc2)OS(=O)(=O)c2ccc([N+](=O)[O-])cc2)C(C(SCc2ccccc2)SCc2ccccc2)O1 (centres undefined),99% (active)
14,Cc1cccc(Cc2ccc(Cl)cc2)c1O,99% (active)
15,C=C(CN(C)C)C(=O)c1ccccc1[N+](=O)[O-],92% (active)
16,CCCCN(CCCC)CC(O)c1cc(-c2ccc(Cl)cc2)nc2c(C)cccc12 (centres undefined),94% (active)
17,O=C(Nc1ccc(Cl)cc1)NS(=O)(=O)c1c(-c2ccccc2)oc2ccccc2c1=O,97% (active)
18,Cc1cc(CN(Cc2ccccc2)Cc2nc3ccccc3[nH]2)c(O)c(CN(Cc2nc3ccccc3[nH]2)Cc2nc3ccccc3[nH]2)c1,66%
19,COC1=CC2=CCC3C(CCC4(C)C(C(C)=O)CCC34)C2(C)CC1 (centres undefined),-5%
20,OC(C1CCCCN1)C1CC(c2ccccc2)Nc2c(Cl)cc(Cl)cc21 (centres undefined),99% (active)

row,SMILES,growth inhibition
1,CN(C)C1=C(Cl)C(=O)c2ccccc2C1=O,96% (active)
2,CCCCCNC(=O)C1C(=O)N(CCCCC)C(=O)/C1=N\N (centres undefined),-3%
3,O=C(Nc1ccc(Cl)cc1)OCCOCCOC(=O)Nc1ccc(Cl)cc1,97% (active)
4,CCCC(CC)c1c(O)c(O)c(C(CC)CCC)c(C(CC)CCC)c1C(CC)CCC (centres undefined),59%
5,Cc1ccc(NC(=S)SCc2ccc3c(c2)OCO3)cc1Cl,99% (active)
6,CN(C)CCCNc1ccc(O)c2c1C(=O)c1ccccc1C2=O,98% (active)
7,CC1=C(C(=O)Nc2ccc(Cl)c(Cl)c2)C(c2ccco2)C(C(=O)Nc2ccc(Cl)c(Cl)c2)=C(C)N1,10%
8,Cc1ccccc1NC(=O)CSC(N)=O,66%
9,Cc1[nH]c2ccccc2c1C(C)CC(O)c1ccccc1 (centres undefined),67%
10,Cn1c(=O)ccc2cc(C(=O)c3ccccc3)ccc21,46%
11,c1ccc2c(c1)N=c1ccccc1=P21c2ccccc2Nc2ccccc21,99% (active)
12,Nc1[nH]cnc(=S)c1NC=O,-3%
13,COC(=O)CCC(=O)c1ccc2c(c1)CC1(Cc3ccccc3C1)C2,44%
14,CCC[CH2][Sn]([CH2]CCC)([O]C(=O)c1cc(F)cc(F)c1)[O][Sn]([CH2]CCC)([CH2]CCC)[O]C(=O)c1cc(F)cc(F)c1,99% (active)
15,CCOC(=O)CSC(=S)Nc1ccc(Cl)cc1,61%
16,CC1(C)CC(=O)C(C(c2ccc3c(c2)OCO3)N2CCOCC2)C(=O)C1 (centres undefined),-11%
17,COC(=O)c1c(C)cccc1C(=O)c1c(C)cc(C)cc1C,56%
18,C=C1C(=O)OC2CC3(C)CC(O)C(O)C(=C)C3CC12 (centres undefined),8%
19,CCOC(=O)C1=C(N)N(S(=O)(=O)c2ccc(C)cc2)CCC(C(=O)OC)=C1,-4%
